# Assay outcomes as filed in PubChem BioAssay.
# An excerpt weighted towards active compounds, which were near 2.1% of everything screened.
# Mito fusion act – blocks mitochondrial division or promotes mitochondrial fusion; S. cerevisiae fusion-defective mutant growth rescue, CellTiterGlo 48 h; actives 0.23% (n = 320,000); Potency, µM (highest dose often 46.1 µM), actives largely listed as activators; AID 485298; also: nearly all actives have a fitted effect of over 45% in size
#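 Growth-rescue viability read-out: after 48 h at the non-permissive 37C in glycerol/ethanol YPEG, yeast mitochondrial fusion mutants are measured by CellTiterGlo luminescence; compounds (23 nl pinned per well) restoring growth score as division inhibitors or fusion activators.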
# Glioma ERSR ind – inducers of ER stress response in human glioma cells | U87-MG GRP78 promoter luciferase reporter, 16 h | actives 0.02% (n = 420,000) | Potency, µM, hits mostly activators; also: series mostly up to about 76 µM; nearly all actives have a fitted effect of over 35% in size
#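 Stably transfected U87-MG human glioma cells carrying a GRP78-based luminescent sensor were seeded at 1000 cells/well, pin-dosed with compounds and incubated 16 h. Luciferase reagent was then added, and end-point luminescence was read after 10 min at room temperature.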
# aSyn yeast inh – alpha-synuclein toxicity inhibition in yeast; Yeast expressing alpha-synuclein, growth rescue, BacTiter-Glo, 24 h; Potency, µM (highest dose often 46.1 µM), actives largely listed as activators; actives 0.14% (n = 370,000); also: nearly all actives have a fitted effect of over 65% in size
#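 Readout is rescue of growth in alpha-synuclein-expressing yeast, so inhibitors of toxicity appear as activators. Growth after 24 hr at 30 deg C in galactose medium is quantified by luminescence.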
# Abeta rescue – restores growth of yeast expressing A-beta42 peptide | yeast expressing A-beta42, growth rescue, OD600, 48 h; response scale: 0% DMSO, 100% iron-clioquinol control | Potency, µM (titrated, usually from 46.1 µM), usual class: activators | actives 0.063% (n = 410,000) | AID 1347071; also: nearly all actives have a fitted effect of over 55% in size
#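 Yeast A-beta toxicity model in growth medium with pinned compounds, 48 h at 30 C; growth read as absorbance at 600 nm. Normalized to FeCl3/clioquinol equimolar mix (positive) and DMSO (negative).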
# AT treatment – candidate therapy for ataxia-telangiectasia. F2112 A-T fibroblasts, KAP-1 phosphorylation AlphaLISA; neocarzinostatin DNA damage 30 min before lysis. Potency, µM (series often up to 57.5 µM), hits mostly activators. actives 0.19% (n = 320,000); also: nearly all actives have a fitted effect of over 45% in size
#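 ATM-like activity read as KAP-1 phosphorylation via AlphaLISA donor/acceptor antibody pairs after lysis and 6 hr at 25C. Cells were ATM-null patient fibroblasts (F2112, hTERT), dosed 60 min, then exposed to the DSB inducer NCS for 30 min.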
# TDP-43 yeast inh – rescues yeast growth from TDP-43 toxicity; TDP-43 expressing yeast growth rescue, BacTiter-Glo, 24 h; Potency, µM (top dose mostly 46.1 µM), actives largely listed as activators; AID 652104; actives 1.8% (n = 410,000); also: nearly all actives have a fitted effect of over 50% in size
#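 Yeast cells expressing TDP-43 under galactose induction are exposed to compounds for 24 hr at 30 deg C. BacTiter-Glo luminescence measures growth, so protective compounds score as activators.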
# A number is an active result; n = inactive; u = inconclusive; x = no result given; [ ] = another dose, or the depositor's remark. Calls follow the shape of the dose curve; as a rule, active = well fitted curve in the direction sought with a large enough effect; inconclusive = small, poorly fitted or top-dose-only effect, or another doubt; inactive = no such curve, though single readings can be large; an effect the other way counts as inactive or inconclusive.
SMILES,Mito fusion act,Glioma ERSR ind,aSyn yeast inh,Abeta rescue,AT treatment,TDP-43 yeast inh
CN(C)c1ccc(/C=C/c2ccnc3ccccc23)cc1O,x,n,n,x,x,x
COc1ccc([C@@H]2CC=C(C(=O)O)[C@H](c3ccc(F)cc3)N2S(=O)(=O)c2ccc(Cl)cc2)cc1,n,n,n,n,n,14µM
Cc1ccc(Nc2n[nH]c(C)c2[N+](=O)[O-])c(C)c1,10µM,n,n,n,n,u
CSc1nc2ccccc2nc1N(C)S(=O)(=O)c1ccc(C)cc1,n,n,n,n,1.1µM,n
Clc1cccc(CNc2ccn3nc(-c4ccc(OCc5ccccc5)cc4)cc3n2)c1,x,n,n,n,x,n
O=[N+]([O-])c1cccc(-c2nc(NCc3ccccc3)c3ccccc3n2)c1,3.16µM,n,n,n,n,n
CC(=O)C1=CCC(c2ccccc2Cl)N(S(=O)(=O)c2ccc(C)cc2)C1 (configuration not stated),x,n,n,n,x,20µM
CN(Cc1ccco1)C(=O)c1ccc2c(c1)N(Cc1ccccc1F)C(=O)c1ccccc1S2,x,n,x,n,x,n
COc1cccc(CNC(=O)CCSCc2ccccc2F)c1,n,n,n,n,n,14.1µM
O=C1C=C(c2cccc(CO)c2)C[C@@H](c2ccc(Cl)cc2)C1,u,n,n,n,n,18µM
COc1ccc(-c2cc(C(F)(F)F)c(C#N)c(SCC(=O)O)n2)cc1OC,n,x,x,x,8.9µM,x
O=C(CSc1nnnn1C1CCCCC1)Nc1nc2c(s1)CCCC2,u,n,u,n,x,13µM
CCn1nc(C)c2c(-c3ccccc3)cc(=O)n(C(C)C(=O)NCCc3ccc(Cl)cc3)c21 (configuration not stated),x,n,x,n,x,22µM
FC(F)(F)c1ccnc(Sc2n[nH]c(C(F)(F)F)n2)c1,n,n,n,n,n,n
COc1ccccc1CNS(=O)(=O)c1ccc(Cl)s1,n,n,n,n,n,13µM
O=C(CSc1nc2ccccc2o1)Nc1nc2ccccc2s1,n,n,n,n,n,n
O=C(NCc1cccc(Cl)c1)c1ccc(-n2ccnc2)c2ccoc12,x,n,n,n,x,n
Cc1c(Cl)cccc1NC(=O)CCS(=O)(=O)c1ccc(Br)s1,x,n,x,n,x,n
Cc1cccc(S(=O)(=O)NCCNS(=O)(=O)c2cccc(C)c2)c1,n,n,n,n,n,n
Nc1nc(-c2ccco2)nn1C(=O)c1ccc(F)cc1,n,n,n,n,n,11.2µM
S=C(Nc1ccccc1Oc1ccccc1)Nc1cccc(Cl)c1Cl,u,n,n,n,n,22.4µM
COCCCn1c(C(=O)NC2CCCCC2C)cc2c(=O)n3cccc(C)c3nc21 (configuration not stated),n,n,n,n,n,n
Nc1cccc2c1C(=O)N(Cc1cccc(Cl)c1)C2=O,n[9.22 µM],n,u,n,n,20µM
COc1ccc2nc3cccc(OC)c3nc2c1,n,n,n,u,n,22µM
CC(C)(C)C1CCc2nc(NC(=O)Cc3cn4ccsc4n3)sc2C1 (configuration not stated),n,n,n,n,n,16µM
SMILES,Mito fusion act,Glioma ERSR ind,aSyn yeast inh,Abeta rescue,AT treatment,TDP-43 yeast inh
CCc1cc(C(=O)N2CCOc3ccc(CN4CCN(Cc5ccccn5)CC4)cc3C2)no1,x,n,x,x,x,x
CSc1ccccc1NC(=O)c1cc(C)on1,n,n,n,n,n,n
CCn1cc(C(=O)N[C@H](C(=O)NCCCO)C(C)C)c(=O)c2cc3c(cc21)OCO3,n,n,n,n,n,n
Cc1ccc(-c2cc(-c3ccccc3Cl)c(C#N)c(N)n2)o1,u,n,n,n,n,u
Cc1ccc(-c2csc(NC(=O)CSC3=NCCS3)n2)cc1,n,n,x,n,x,7.1µM
CCOC(=O)c1ccc(CN(Cc2ccc(F)cc2)S(=O)(=O)c2ccc(F)cc2)cc1,x,n,x,n,x,n
Cc1ccccc1Nc1n[nH]c(C)c1[N+](=O)[O-],n,n,n,n,n,n
O=S(=O)(/C=C/c1ccccc1)NCc1ccccc1Cl,n,n,n,n,n,11µM
CCCc1cc(C(=O)Nc2ccc(C(=O)c3ccccc3)cc2)n(C)n1,n,n,n,n,n,25µM
O=C(Nc1nccs1)[C@@H]1CC=C[C@@H]2CCN(C3CCCCC3)C(=O)[C@@H]21,x,n,x,x,x,x
COc1ccccc1CNC(=O)c1ccc2c(c1)nnn2C1CCCC1,x,n,x,n,x,u
CCOC(=O)c1c(-c2ccc(Br)cc2)csc1NC(=O)c1ccc(C(C)(C)C)cc1,x,n,x,n,x,n
Cc1c(C(=O)NCc2cccc(Br)c2)oc2ccc3c(c12)C(=O)CC(C)(C)O3,x,x,x,n,x,n
COc1ccc(-c2nn3c(C4CCCCC4)nnc3s2)cc1OC,u,n,n,n,n,20µM
COC(=O)C1=C(C)NC(COC(N)=O)=C(C(=O)OC(C)C)C1c1cccc(Cl)c1Cl (configuration not stated),x,n,x,x,x,x
CN(Cc1ccccc1)c1c([N+](=O)[O-])c(=O)n(C)c2ccccc12,n,n,u,n,n,15.8µM
CNc1ccccc1C(C)(C)c1cc(-c2cccc(Br)c2)no1,n,n,n,u,n,n[9.22 µM]
O=C(/C=C/c1ccco1)N1CCN(c2ncccn2)CC1,n,n,n,n,n,n
COc1cc(/C=C2\C(=O)ON=C2c2ccccc2)cc(Br)c1O,n,n,n,n,n,11µM
Cc1oc2ccc(O)c(CN3CCCCCC3)c2c1C(=O)Nc1cccc(C(F)(F)F)c1,x,n,x,n,x,n
NC(=O)[C@H]1CC2(CC(c3cccc(NC(=O)COc4ccc(Cl)cc4)c3)=NO2)CN1C(=O)CC(c1ccccc1)c1ccccc1 (some centres not stated),n,n,n,n,n,n
CCn1c(-c2ccccc2F)nc2cc(C(=O)N3CCNC(=O)C3CC(=O)OC)cc(NC(C)=O)c21 (configuration not stated),x,n,x,x,x,x
N#Cc1c(-c2ccccc2)cc(C2CC2)nc1N,u,n,n,n,n,12.6µM
COC(=O)c1ccc(N=Nc2ccccc2)cc1,n,n,n,n,n,15.8µM
CCCC(=O)NCCc1c2n(c3ccc(OC)cc13)CCCc1ccccc1-2,18.4µM,n,n,x,x,x
SMILES,Mito fusion act,Glioma ERSR ind,aSyn yeast inh,Abeta rescue,AT treatment,TDP-43 yeast inh
CC(=O)c1cccc(NC(=O)C2(C)Cc3c(-c4cccc(C(F)(F)F)c4)ccnc3O2)c1 (configuration not stated),x,n,u,n,x,35µM
Cc1ccc(O)c(N=CC2=C(O)c3ccccc3C2=O)c1,n,31.6µM,n,n,n,n
Cc1nc(-c2ccc3c(c2)OCO3)cs1,n,n,n,n,n,n
c1ccc(Nc2nc(-c3cccs3)cs2)nc1,n,n,n,n,n,35.5µM
COc1ccc(NC(=O)c2csc3c2CCCCC3)cc1,x,x,x,n,x,n
COc1ccc(NC(=O)N2CCCC3(CCN(C(=O)c4cnccn4)CC3)C2)cc1,x,n,x,x,x,x
ON=C(CCc1ccccc1)c1ccccc1,x,n,n,n,x,16µM
